From PubChem BioAssay AID1863 (Southern Research Specialized Biocontainment Screening …, 2009)
Hit rate of the full screen: of about 300,000 compounds, about 480 (0.16%) were called active.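 Rule for the calls: active = inhibition over 29.93%, a cutoff 3 SD above the screen mean, later confirmed by dose response; inconclusive = inhibition over 29.93% but no dose response follow-up; inactive = inhibition at most 29.93% or unconfirmed.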 Not all results are given here. Entries with a potency or affinity are not part of this list.

Test: inhibitors of PhoP regulon expression, primary screen, Salmonella Typhimurium, GFP reporter (AID 1863);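 note: 0% = low Mg2+ inducing control and 100% = high Mg2+ repressing control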
Conditions: S. Typhimurium PhoP-regulated promoter GFP reporter, 4 h; at 50 µM; active compounds read high

inhibition, inactive:
CC1(C)NC(=O)N(CC(O)CN2C(=O)CCC2=O)C1=O (centres undefined) -6.24%
Cn1c2ccccc2c(=O)c2ccc(C#Cc3ccccn3)cc21 0.47%
COc1ccccc1N1CCN(C(c2ccccc2)c2nnnn2CCc2ccccc2)CC1 (centres undefined) 1.99%
Cc1cc(C)n(CCCNC(=O)Cn2nnnc2CN2C[C@@H](C)O[C@@H](C)C2)n1 0.46%
COc1ccccc1NS(=O)(=O)c1ccc(Cl)c(NC(=O)c2sc3cc(Cl)ccc3c2Cl)c1 5.27%
Cc1cc(SCC(=O)N/N=C/c2ccc(O)c(O)c2)c(C)cc1Br -9.61%
Cc1cc(SCC(=O)N/N=C/c2ccc(O)cc2O)c(C)cc1Br -6.96%
CCCCC(c1nnnn1C1CCCC1)N1CCN(C(=O)c2ccco2)CC1 (centres undefined) -4.03%
Cc1cc(C(=O)N/N=C/c2cc(Cl)cc([N+](=O)[O-])c2O)c2ccccc2n1 28.8%
Cc1cc(C(=O)N/N=C/c2cc([N+](=O)[O-])ccc2O)c2ccccc2n1 18.3%
O=C(Nc1ccccc1N1CCN(C(=O)c2ccc(Cl)cc2)CC1)c1cccc(F)c1 2.12%
Cc1ccc(S(=O)(=O)N2CCC(C(=O)NCCN3CCOCC3)CC2)cc1C -3.49%
O=C(c1ccc(Cl)cc1)c1ccc(Oc2cc(NN3CCCCC3)c([N+](=O)[O-])cc2[N+](=O)[O-])cc1 6.36%
CCOc1ccc(C2CC(=O)NC2=O)cc1 (centres undefined) 3.62%
O=C(NCc1nc(-c2ccc(Cl)cc2)no1)c1ccco1 -1.48%
O=C(O)c1ccc(N2C(=O)CC(N3C(=O)/C(=C/c4ccc(Cl)cc4)SC3=S)C2=O)cc1 (centres undefined) 16%
CN1CCN(C(=O)CCN2C(=O)/C(=C\c3ccc(Cl)cc3)SC2=S)CC1 -5.92%
Cc1cccc(C)c1NC(=O)CCCCCC1NC(=O)NC1C (centres undefined) 2.4%
Cc1nn(-c2ccccc2)c(N)c1Sc1ccc([N+](=O)[O-])cc1 0.62%
C=CCn1c(=NC(=O)CN2C(=O)CCC2=O)sc2cc(S(N)(=O)=O)ccc21 17%
CC1CCN(Cc2ccc(-c3nnn(CC(=O)Nc4ccccc4Cl)n3)cc2)CC1 -3.86%
COc1ccccc1N1CCN(C(=O)C(C)CS(=O)(=O)c2ccc3c(c2)NC(=O)CS3)CC1 (centres undefined) -8.13%
O=[N+]([O-])c1cccc(-c2ccn[nH]2)c1 -3.87%
O=[N+]([O-])c1cc(-c2ccn[nH]2)ccc1Cl -3.78%
